# Measurements taken from PubChem BioAssay (NCATS).
# Inconclusive results are not listed. Entries that show only a call come without a potency. Values without a mark were called inactive. Active and inactive are the calls of the source. Calls follow the shape of the dose curve; as a rule, active = well fitted inhibition curve with a large enough effect; inconclusive = small, poorly fitted or top-dose-only effect; inactive = flat fitted curve, though single readings scatter. *1 amine or outer side, *2 acyl side, *3 side chain or, on linkers, in order; H or OH if unused. Where a SMILES comes first, the peptide text is derived from it. Bridges are numbered along the chain shown (N, C = ends). [ ]: non-standard residue; d: D form. The star is where a group is joined. X11 = NC1=N[C@@H](O)C[C@H]([C@H](N[*:1])C(=O)[*:2])N1; ΔAla(Z-3-ureido) = NC(=O)N/C=C(\N)C(=O)O; β3hOrn = NCCC[C@H](N)CC(=O)*; Dap = NC[C@H](N)C(=O)O
# Tests used:
# [1] = molecular target: Glutathione peroxidase 1 (Homo sapiens) (UniProt P07203); assay: Primary qHTS Assay for Inhibitors of Recombinant Selenoprotein Glutathione Peroxidase 1 (GPX1) (AID 1845191)
# In short: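 NADPH consumption tracked by fluorescence at 340/450 nm between t=0 and t=15 min, room temperature. Final mix: 10 nM GPX1, 100 nM glutathione reductase, 1 mM GSH, 0.5 mM NADPH, 0.5 mM cumene hydroperoxide, 0.01% BSA; 30 min compound–enzyme preincubation.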
# [2] = molecular target: Phospholipid hydroperoxide glutathione peroxidase GPX4 (Homo sapiens) (UniProt P36969); assay: Primary qHTS Assay for Inhibitors of Recombinant Selenoprotein Glutathione Peroxidase 4 (GPX4) (AID 1845192); as to activity change, negative = inhibition: series mostly up to about 50 µM
# In short: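 NADPH consumption followed by fluorescence at 340/450 nm, t=0 and after 15 min at room temperature. Reaction started with cumene hydroperoxide (0.5 mM final) after 30 min compound–GPX4 preincubation; final 200 nM GPX4, 100 nM GR, 1 mM GSH, 0.5 mM NADPH.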
# Also: nearly all actives have a fitted effect of over 65% in size.
# Potency is read from the fitted curve at half-maximal effect.
# Glutathione peroxidase 1 (Homo sapiens), sequence (P07203 whole entry, looked up): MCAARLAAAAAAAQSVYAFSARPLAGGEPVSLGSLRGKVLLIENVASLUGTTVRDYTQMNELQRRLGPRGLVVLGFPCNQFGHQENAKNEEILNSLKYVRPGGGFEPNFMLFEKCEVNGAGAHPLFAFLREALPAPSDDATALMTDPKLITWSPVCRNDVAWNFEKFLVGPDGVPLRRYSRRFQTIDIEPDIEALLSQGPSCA
# Phospholipid hydroperoxide glutathione peroxidase GPX4 (Homo sapiens), sequence (P36969 whole entry, looked up): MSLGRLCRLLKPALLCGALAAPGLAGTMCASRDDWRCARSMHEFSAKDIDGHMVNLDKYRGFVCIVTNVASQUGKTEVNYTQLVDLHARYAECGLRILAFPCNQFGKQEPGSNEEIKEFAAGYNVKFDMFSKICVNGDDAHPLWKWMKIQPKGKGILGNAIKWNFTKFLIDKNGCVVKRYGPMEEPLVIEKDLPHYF
structure (smiles),measurement,setting,value
CCCCC[C@H](O)/C=C/[C@@H]1[C@@H](C/C=C/CCCC(=O)O)[C@@H](O)C[C@H]1O,Potency,[1],inactive
same,Potency,[2],inactive
CO[C@@H]1C[C@H](O[C@H]2[C@H](C)[C@H](O[C@@H]3O[C@@H](C)C[C@@H](N(C)C)[C@H]3OC(C)=O)[C@H](C)C[C@]3(CO3)C(=O)[C@H](C)[C@H](OC(C)=O)[C@H](C)[C@H](C)OC(=O)[C@@H]2C)O[C@H](C)[C@H]1OC(C)=O,Potency,[1],inactive
same,Potency,[2],inactive
CC(C)OC(=O)CCC/C=C\C[C@@H]1[C@@H](CC[C@@H](O)CCc2ccccc2)[C@H](O)C[C@@H]1O,outcome,[1],inactive [at 9.52 µM]
same,"activity change, negative = inhibition",[2],4.91% [at 9.73 µM]
O=C1CCC(C(=O)O)N1 (stereo unspecified),Potency,[1],inactive
same,Potency,[2],inactive
"C[C@@H]1NC(=O)[C@@H]2CCCN2C(=O)[C@H](CC(N)=O)NC(=O)[C@@H]2CSSC[C@H](N)C(=O)N[C@H]3CSSC[C@H](NC1=O)C(=O)N[C@@H]([C@@H](C)O)C(=O)NCC(=O)N[C@H](C(=O)N[C@@H](Cc1ccc(O)cc1)C(=O)O)CSSC[C@H](NC(=O)[C@H](Cc1ccc(O)cc1)NC(=O)[C@H](CCC(=O)O)NC3=O)C(=O)N2 (H-CCEYCCNPACTGCY-OH; disulfide 1-6, 2-10, 5-13)",Potency,[1],inactive
same,Potency,[2],inactive
COc1cc2c(cc1OC)[C@H]1C[C@@H](OC(=O)[C@@H](N)C(C)C)[C@H](CC(C)C)CN1CC2,Potency,[1],inactive
same,Potency,[2],inactive
CC[C@H]1OC(=O)C[C@@H](O)[C@H](C)[C@@H](OC2OC(C)C(O)C(N(C)C)C2O)[C@@H](CCN2CCCCC2)C[C@@H](C)C(=O)/C=C/C(C)=C/[C@@H]1CN1CCCCC1 (stereo partly specified),Potency,[1],inactive
same,Potency,[2],inactive
CCCCCCCCCCCC(=O)OCN1C(=O)CCc2ccc(OCCCCN3CCN(c4cccc(Cl)c4Cl)CC3)cc21,Potency,[1],inactive
same,Potency,[2],inactive
O=C(OCCN(CCO)CCO)c1ccccc1O,Potency,[1],inactive
same,Potency,[2],inactive
CC(C)CCC[C@@H](C)[C@H]1CC[C@H]2[C@@H]3CC=C4C[C@@H](O)CC[C@]4(C)[C@@H]3CC[C@]12C,Potency,[1],inactive
same,Potency,[2],inactive
OC[C@H]1O[C@@H](OC[C@H]2O[C@@H](O[C@@H]3[C@@H](O)[C@H](O)O[C@H](CO)[C@H]3O)[C@H](O)[C@@H](O[C@@H]3O[C@H](CO)[C@@H](O)[C@H](O)[C@H]3O)[C@@H]2O)[C@H](O)[C@@H](O)[C@@H]1O,Potency,[1],inactive
same,Potency,[2],inactive
CCCCCCCCCC(=O)OC1(c2ccc(Cl)cc2)CCN(CCCC(=O)c2ccc(F)cc2)CC1,Potency,[1],inactive
same,Potency,[2],inactive
CSCCNc1nc(SCCC(F)(F)F)nc2c1ncn2[C@@H]1O[C@H](COP(=O)(O)OP(=O)(O)C(Cl)(Cl)P(=O)(O)O)[C@@H](O)[C@H]1O,Potency,[1],inactive
same,Potency,[2],inactive
C#C[C@]1(O)CC[C@H]2[C@@H]3CCC4=CC(=O)CCC4[C@H]3CC[C@@]21CC (stereo partly specified),Potency,[1],inactive
same,Potency,[2],inactive
O=C1[C@@H]2[C@H]3CC[C@H](C3)[C@@H]2C(=O)N1C[C@@H]1CCCC[C@H]1CN1CCN(c2nsc3ccccc23)CC1,Potency,[1],inactive
same,Potency,[2],inactive
CC[C@H]1OC(=O)C[C@@H](OC(C)=O)[C@H](C)[C@@H](O[C@@H]2O[C@H](C)[C@@H](O[C@H]3C[C@@](C)(O)[C@@H](OC(=O)CC(C)C)[C@H](C)O3)[C@H](N(C)C)[C@H]2O)[C@@H](CC=O)C[C@@H](C)C(=O)/C=C/C(C)=C/[C@@H]1CO[C@@H]1O[C@H](C)[C@@H](O)[C@@H](OC)[C@H]1OC,Potency,[1],inactive
same,Potency,[2],inactive
OB1OCc2cc(F)ccc21,Potency,[1],inactive
same,Potency,[2],inactive
CSCC[C@H](N)C(=O)O,Potency,[1],inactive
same,Potency,[2],inactive
CC(OC(=O)OC1CCCCC1)OC(=O)C1=C(CSc2nnnn2CCN(C)C)CS[C@@H]2[C@H](NC(=O)Cc3csc(N)n3)C(=O)N12 (stereo partly specified),Potency,[1],7.18 µM (active)
same,Potency,[2],8.91 µM (active)
C=C1/C(=C/C=C2\CCC[C@]3(C)[C@@H]([C@H](C)CC[C@@H](O)C(C)C)CC[C@@H]23)C[C@@H](O)C[C@@H]1O,Potency,[1],inactive
same,Potency,[2],15.8 µM (active)
CO[C@H]1C[C@H](O[C@@H]2[C@H](C)O[C@H](O[C@@H]3/C(C)=C/C[C@@H]4C[C@@H](C[C@]5(C=C[C@H](C)[C@@H](C6CCCCC6)O5)O4)OC(=O)[C@@H]4C=C(C)C(O)[C@H]5OC/C(=C\C=C\[C@@H]3C)[C@]54O)C[C@@H]2OC)O[C@@H](C)[C@@H]1O (stereo partly specified),Potency,[1],inactive
same,Potency,[2],inactive
O=C(OC1C[C@@H]2CC3C[C@@H](C1)N2CC3=O)c1c[nH]c2ccccc12 (stereo partly specified),Potency,[1],inactive
same,Potency,[2],inactive
CC(C)(C)NCC(O)COc1ccccc1C#N (stereo unspecified),Potency,[1],inactive
same,Potency,[2],inactive
O[C@@H]1[C@@H](O)[C@@H](O)OC[C@@H]1O,Potency,[1],inactive
same,Potency,[2],inactive
CCCCCCCCCCCCCCCC(=O)OC1CCCn2c1nc(C)c(CCN1CCC(c3noc4cc(F)ccc34)CC1)c2=O (stereo unspecified),Potency,[1],inactive
same,Potency,[2],inactive
CCCC(=O)Nc1ncnc2c1ncn2C1O[C@@H]2COP(=O)(O)O[C@H]2[C@H]1OC(=O)CCC (stereo partly specified),Potency,[1],inactive
same,Potency,[2],inactive
CCC(=O)Oc1ccc2c(c1)CC[C@@H]1[C@H]2CC[C@]2(C)[C@@H](OC(=O)CC)CC[C@@H]12,Potency,[1],inactive
same,Potency,[2],inactive
CCCCCCCCCCCCCCCC(=O)OC1C(SC)OC(C(NC(=O)C2CC(CCC)CN2C)C(C)Cl)C(O)C1O (stereo unspecified),Potency,[1],inactive
same,Potency,[2],inactive
CCCCCCCCN=C(N)NC(N)=NCc1ccc(Cl)c(Cl)c1,Potency,[1],inactive
same,Potency,[2],inactive
CCCCCCCC(=O)N[C@H](CN1CCCC1)[C@H](O)c1ccc2c(c1)OCCO2,Potency,[1],inactive
same,Potency,[2],inactive
CO[C@@H]1[C@@H](O[C@@H]2O[C@H](C)[C@@H](O[C@H]3C[C@@](C)(O)[C@H](O)[C@H](C)O3)[C@H](N(C)C)[C@H]2O)[C@@H](CC=O)C[C@@H](C)[C@@H](O[C@H]2CC[C@H](N(C)C)[C@@H](C)O2)/C=C/C=C/C[C@H](C)OC(=O)C[C@H]1O,Potency,[1],inactive
same,Potency,[2],inactive
NS(=O)(=O)c1ccc(-n2nc(C(F)(F)F)cc2-c2ccc(F)cc2)cc1,Potency,[1],inactive
same,Potency,[2],inactive
[Mn].[O]=[Mn][OH].[O]=[Mn][OH],Potency,[1],inactive
same,Potency,[2],inactive
CCC1(C)OC(=O)N(C)C1=O (stereo unspecified),Potency,[1],inactive
same,Potency,[2],inactive
CC(C)C[C@H](NC(=O)[C@@H](Cc1c[nH]c2ccccc12)NC(=O)[C@H](Cc1ccc(O)cc1)NC(=O)[C@H](CO)NC(=O)[C@H](Cc1c[nH]c2ccccc12)NC(=O)[C@H](Cc1cnc[nH]1)NC(=O)[C@@H]1CCC(=O)N1)C(=O)N[C@@H](CCCN=C(N)N)C(=O)N1CCC[C@H]1C(=O)NCC(N)=O,Potency,[1],inactive
same,Potency,[2],inactive
COc1ccc(CNc2nc(N3CCC[C@H]3CO)ncc2C(=O)NCc2ncccn2)cc1Cl,Potency,[1],inactive
same,Potency,[2],inactive
O=C(O)[C@@H]1C(=CCO)O[C@@H]2CC(=O)N12,Potency,[1],inactive
same,Potency,[2],inactive
NCCC[C@H](N)CC(=O)N[C@H]1CNC(=O)[C@H]([C@H]2C[C@H](O)N=C(N)N2)NC(=O)/C(=C/NC(N)=O)NC(=O)[C@H](CO)NC(=O)[C@H](CO)NC1=O (β3hOrn-[Dap]SS[ΔAla(Z-3-ureido)][X11]; lactam 1-C),Potency,[1],inactive
same,Potency,[2],inactive
Cc1nccn1CCC(C(N)=O)(c1ccccc1)c1ccccc1,Potency,[1],inactive
same,Potency,[2],inactive
C[C@]12C=CC(=O)C=C1CC[C@@H]1[C@@H]2[C@@H](O)C[C@@]2(C)[C@H]1CC[C@]2(O)C(=O)COP(=O)(O)O,outcome,[1],inactive [at 9.52 µM]
same,outcome,[2],inactive [at 9.73 µM]
CC(=O)O[C@]1(C(C)=O)CC[C@H]2[C@@H]3C=C(C)C4=CC(=O)CC[C@@H]4[C@H]3CC[C@@]21C,Potency,[1],inactive
same,Potency,[2],inactive
C=Cc1c(C)c2cc3nc(c(CC(=O)N[C@@H](CC(=O)O)C(=O)O)c4nc(cc5[nH]c(cc1[nH]2)c(C)c5CC)C(C)=C4C(=O)O)[C@@H](CCC(=O)O)[C@@H]3C,Potency,[1],inactive
same,Potency,[2],inactive
CC(C)(C)NCC(O)COc1ccccc1C1CCCC1 (stereo unspecified),Potency,[1],inactive
same,Potency,[2],inactive
CCCCC(CC)COC(=O)c1ccc(Nc2nc(Nc3ccc(C(=O)OCC(CC)CCCC)cc3)nc(Nc3ccc(C(=O)OCC(CC)CCCC)cc3)n2)cc1 (stereo unspecified),Potency,[1],inactive
same,Potency,[2],inactive
CCCCC(C)(O)CC=C[C@H]1[C@H](O)CC(=O)[C@H]1CCCCCCC(=O)OC (stereo partly specified),Potency,[1],inactive
same,Potency,[2],inactive
N#Cc1c(N2C[C@@H]3NCCO[C@H]3C2)c(F)cc2c(=O)c(C(=O)O)cn(C3CC3)c12,Potency,[1],inactive
same,Potency,[2],inactive
C[C@](C#N)(COc1cc(C#N)ccc1C(F)(F)F)NC(=O)c1ccc(SC(F)(F)F)cc1,Potency,[1],inactive
same,Potency,[2],inactive
CCCCCCCCCCCCCCCC(=O)OCC(=O)[C@@]1(O)[C@H](C)C[C@H]2[C@@H]3CCC4=CC(=O)C=C[C@]4(C)[C@@]3(F)[C@@H](O)C[C@@]21C,Potency,[1],inactive
same,Potency,[2],inactive
CCC[C@@H]1C[C@@H](C(=O)N[C@@H](C2O[C@H](SC)[C@H](O)[C@@H](O)[C@H]2O)[C@H](C)Cl)N(C)C1 (stereo partly specified),Potency,[1],inactive
same,Potency,[2],inactive
O=C(O[C@H]1C[N+]2(CCCOc3ccccc3)CCC1CC2)C(O)(c1cccs1)c1cccs1,Potency,[1],inactive
same,Potency,[2],inactive
C[C@@H]1O[C@@H](O[C@@H]2/C=C/C=C/C=C\C=C\C[C@H](C)OC(=O)/C=C/[C@H]3O[C@@H]3C[C@H](O)C[C@]3(O)C[C@@H](O)[C@@H](C(=O)O)[C@H](C2)O3)[C@H](O)[C@H](N)[C@@H]1O,Potency,[1],inactive
same,"activity change, negative = inhibition",[2],-18.7% [at 9.73 µM]
CCCC(=O)O[C@]1(C(=O)COC(C)=O)CC[C@H]2C3C[C@H](F)C4=CC(=O)C=C[C@]4(C)[C@@]3(F)[C@@H](O)C[C@@]21C (stereo partly specified),Potency,[1],inactive
same,Potency,[2],inactive
CC[C@H]1OC(=O)[C@H](C)[C@@H](O[C@H]2C[C@@](C)(OC)[C@@H](O)[C@H](C)O2)[C@H](C)[C@@H](O[C@@H]2O[C@H](C)C[C@H](N(C)C)[C@H]2O)C(C)(O)C[C@@H](C)/C(=N\OCOCCOC)[C@H](C)[C@@H](O)[C@]1(C)O (stereo partly specified),Potency,[1],inactive
same,Potency,[2],inactive
